Bioassay records (PubChem)
CaV13 FRET inh – Disruptors of the CACNA1D IQ motif to Ca2+-dependent inactivation inhibitor domain association, primary screening, Förster resonance energy transfer in intact living …; inhibition, % at 12.3 µM; HEK cells, CFP/YFP FRET ICDI-IQ, plate reader, 10 min; percent FRET-ratio fall versus neutral wells; actives 0.098% (n = 340,000);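 active = mean replicate inhibition of at least 30% and at least 1% of replicates passing that level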
PfM18AAP inh-1 – PfM18AAP inhibitors, malaria aminopeptidase, primary screen, biochemical, QFRET, recombinant enzyme. M18 aspartyl aminopeptidase (Plasmodium falciparum 3D7). H-Glu-NHMec fluorogenic cleavage. actives 1.2% (n = 290,000). inhibition, % at 7.35 µM;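 active = inhibition above the campaign mean inhibition over all tested compounds plus 3 SD, cut at about 28% in these data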
PolyA inhibitor – polyadenylation inhibitors in yeast reporter cells, primary screen, luminescence, S. cerevisiae. S. cerevisiae SKY197-pL101 polyadenylation reporter, beta-gal luminescence; efflux-impaired pdr1/pdr3 knockout yeast; score 100 = 6 SD above DMSO. activity score, % at 12 µM. actives 0.02% (n = 300,000). AID 1875, 2009;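 active = lowest replicate activity score at least 50, where 100 means six control SD above control mean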;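 note: yeast exposed to compound for 9 h at 30 °C; higher score means more reporter readthrough which indicates perturbed polyadenylation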
ALR H2O2 inh – inhibitors of human ALR sulfhydryl oxidase, primary screen, biochemical, H2O2 detection, HRP-luminol luminescence, single point; actives 3.8% (n = 290,000); inhibition, % (no concentration beside the values); purified ALR, DTT oxidation; AID 485317, 2010; FAD-linked sulfhydryl oxidase ALR (Homo sapiens), P55789;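 active = mean replicate inhibition above about 79%, with every replicate also reaching it, limit read from the data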
Target sequence (P55789 whole entry, looked up): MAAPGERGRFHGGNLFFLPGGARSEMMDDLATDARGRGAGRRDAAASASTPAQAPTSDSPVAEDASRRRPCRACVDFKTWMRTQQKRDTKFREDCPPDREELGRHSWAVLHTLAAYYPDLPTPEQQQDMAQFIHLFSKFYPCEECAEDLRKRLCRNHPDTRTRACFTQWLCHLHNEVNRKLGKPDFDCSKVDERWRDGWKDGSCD
IDE cell activ – human IDE activators in live cells, primary screen, fluorescence polarization, HEK cells, FAbeta-B substrate | FAbeta-B cleavage; 0% vehicle, 100% cell-free pure enzyme wells | activation, % at 5.96 µM | actives 0.073% (n = 340,000) | Insulin-degrading enzyme (Homo sapiens), P14735;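 active = activation above the mean of all tested compounds plus 3 SD, set per screening campaign, cut at about 17% in these data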
IDE inh – human IDE inhibitors in live cells, primary screen, fluorescence polarization, HEK cells, FAbetaB substrate. inhibition, % at 5.59 µM. FAbetaB cleavage. actives 0.41% (n = 320,000). Insulin-degrading enzyme (Homo sapiens), P14735;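 active = percent inhibition above the average of all tested compounds plus 3 SD, set per screening campaign, cut at about 16% in these data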;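 note: IDE supplied by intact live HEK cells; FP after avidin binding of uncleaved biotin substrate so inhibition keeps polarization high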
PfM18AAP inh-2 – PfM18AAP inhibitors, malaria aminopeptidase, confirmation, biochemical, QFRET, recombinant enzyme, triplicate; shares compounds with PfM18AAP inh-1; AID 2170, 2009; H-Glu-NHMec fluorogenic cleavage; inhibition, % at 7.35 µM; actives 28% (n = 2,400);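 active = mean inhibition over replicate wells above the hit cutoff set for the earlier primary screen, cut at about 29% in these data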
CTSL1 confirm – cathepsin L1 inhibitors, retest, confirmation, counter-screen for PFM18AAP inhibitor project, biochemical, QFRET, triplicate. purified cathepsin L1, Z-Leu-Arg-MCA fluorescence. AID 2178, 2009. 2,400 tested, under 10 active. shares compounds with PfM18AAP inh-1. inhibition, % at 5.96 µM;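 active = average inhibition across replicates above the hit cutoff set in the earlier primary screen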
Target sequence (P07711 whole entry, looked up): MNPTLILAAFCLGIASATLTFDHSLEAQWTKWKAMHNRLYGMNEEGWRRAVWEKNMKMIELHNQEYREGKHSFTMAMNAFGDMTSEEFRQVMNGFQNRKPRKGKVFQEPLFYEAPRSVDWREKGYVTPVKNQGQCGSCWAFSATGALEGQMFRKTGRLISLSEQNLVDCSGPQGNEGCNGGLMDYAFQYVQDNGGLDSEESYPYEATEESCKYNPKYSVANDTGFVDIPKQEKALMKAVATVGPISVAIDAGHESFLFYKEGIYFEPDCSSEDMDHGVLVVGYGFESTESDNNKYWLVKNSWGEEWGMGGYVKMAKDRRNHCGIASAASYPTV
Large screens that a line does not name were inactive (follow-up assays come after a bar, where shown). A selection: hits, their analogues and other compounds. The true share with any hit is near 4.1%.

COc1cccc(C(c2c(N)[nH]c(=S)[nH]c2=O)c2c(N)[nH]c(=S)[nH]c2=O)c1	PfM18AAP inh-1 33, ALR H2O2 inh inconclusive (no result: IDE cell activ) | PfM18AAP inh-2 inactive | CTSL1 confirm inactive
COC(=O)c1ccccc1NC1OC(=O)c2ccccc21 (stereo not drawn)	none (no result: CaV13 FRET inh)
Cc1ccc(C(=O)Nc2ccnc(-c3cccnc3)n2)cc1	none
CC(=O)NNC(=O)CN1C(=O)/C(=C/c2ccccc2)SC1=S	PfM18AAP inh-1 34 (no result: ALR H2O2 inh) | PfM18AAP inh-2 inactive | CTSL1 confirm inactive
Cc1ccc(NC(=S)N(CCN(C)C)Cc2cccs2)c(C)c1	PfM18AAP inh-1 36 | PfM18AAP inh-2 inactive | CTSL1 confirm inactive
Nc1nncn1C(=O)CCc1ccccc1	PfM18AAP inh-1 71.7 (no result: ALR H2O2 inh) | PfM18AAP inh-2 49.1 | CTSL1 confirm inactive
CCOc1cc(/C=C\[N+](=O)[O-])ccc1OCC(=O)Nc1ccccc1C	none (no result: CaV13 FRET inh)
O=C(O)c1cccc(-n2c(/C=C/c3ccccc3)nc3ccccc3c2=O)c1	ALR H2O2 inh 78
CCOC(=O)c1c(NC(C)=O)sc2c1CCC(C=O)=C2Sc1ccccc1	PfM18AAP inh-1 40 | PfM18AAP inh-2 inactive | CTSL1 confirm inactive
Cc1oc2c(O)c(O)ccc2c(=O)c1-c1cnn(-c2ccccc2)c1	PfM18AAP inh-1 32, ALR H2O2 inh 100 | PfM18AAP inh-2 inactive | CTSL1 confirm inactive
CCOC(=O)c1[nH]c2cc(OC)c(OC)cc2c1NC(=O)c1ccc2c(c1)OCO2	none
COC(=O)c1ccc(CSc2nccn2C)cc1	none (no result: ALR H2O2 inh)
Cc1ccc(Nc2nc(/N=C/NO)n[nH]2)cc1C	PfM18AAP inh-1 33 | PfM18AAP inh-2 inactive | CTSL1 confirm inactive
CCOC(=O)c1c(-c2ccc(C)o2)csc1NC(=O)CSc1ncn[nH]1	PfM18AAP inh-1 60.5 | PfM18AAP inh-2 inactive | CTSL1 confirm inactive
Cc1ccc(O)c(C(=O)c2cnn(C(=O)COc3ccc(Cl)cc3)c2)c1	none
Cc1ccc(S(=O)(=O)Nc2ccccc2-c2ccccc2NS(=O)(=O)c2ccc(C)cc2)cc1	none
O=C(COc1ccc2c(c1)OCO2)Nc1nnc(Cc2ccccc2)s1	PfM18AAP inh-1 38 | PfM18AAP inh-2 inactive | CTSL1 confirm inactive
Cc1nc2ccccc2n1Cc1n[nH]c(=S)n1-c1ccc(Cl)cc1	PfM18AAP inh-1 39 | PfM18AAP inh-2 inactive | CTSL1 confirm inactive
Cc1ccc(NC(=O)C2CCCN2c2nn3c(=O)cc(C)nc3s2)cc1 (stereo not drawn)	none
CCCC(c1nnnn1Cc1ccc(OC)cc1)N1CCC(C(N)=O)CC1 (stereo not drawn)	none
O=C(/C=C1\NC2(CCCC2)Cc2ccccc21)C(=O)N/N=C/c1ccc(O)c(O)c1	PfM18AAP inh-1 64, PolyA inhibitor inconclusive | PfM18AAP inh-2 37 | CTSL1 confirm inactive
CCn1nc(C)c(CNC(=O)C2CCC(=O)N(CCc3ccc(OC)cc3)C2)c1C (stereo not drawn)	none
CCN(CC)C(=O)CN1C(=O)/C(=C/c2ccccc2)SC1=S	none
O=C1CC(c2ccccc2)=NN1c1nc(-c2ccccc2)cs1	PfM18AAP inh-1 32.7 (no result: ALR H2O2 inh) | PfM18AAP inh-2 inactive | CTSL1 confirm inactive
Nc1nnc(CC(=O)N/N=C/c2cc([N+](=O)[O-])cc(Br)c2O)s1	PfM18AAP inh-1 37 (no result: PolyA inhibitor) | PfM18AAP inh-2 inactive | CTSL1 confirm inactive
O=C(COc1ccc2c3c(c(=O)oc2c1)CCC3)NCc1cccnc1	none
CC(C)CC1NC(=O)c2cc(Cl)ccc2-n2c1nc1cc(F)ccc1c2=O (stereo not drawn)	none (no result: PfM18AAP inh-1, PolyA inhibitor, IDE cell activ)
O=C(CCN1C(=O)c2ccccc2C1=O)Nn1cnnc1	PfM18AAP inh-1 44.9 | PfM18AAP inh-2 46.4 | CTSL1 confirm inactive
CN1CCN(C(=O)CNC(=O)c2cccs2)CC1	none (no result: PfM18AAP inh-1, PolyA inhibitor)
C/C(CC(=O)Nc1ccc(N(C)C)cc1)=N\NC(=O)c1ccc(Cl)cc1Cl	none
CCC(C)c1ccc(-n2c(=O)c3ccccc3n3c(=S)[nH]nc23)cc1 (stereo not drawn)	none
CCN1/C(=C/C(C)=C/c2sc3ccccc3[n+]2CC)Sc2ccccc21	PfM18AAP inh-1 43.8, ALR H2O2 inh 99.0 | PfM18AAP inh-2 inactive | CTSL1 confirm inactive
c1ccc2sc(NN=C3CCCCCC3)nc2c1	PfM18AAP inh-1 33 | PfM18AAP inh-2 inactive | CTSL1 confirm inactive
CC(=O)Nc1ccc(NCC(=O)c2ccccc2)cc1	PfM18AAP inh-1 34 | PfM18AAP inh-2 inactive | CTSL1 confirm inactive
CC1CCN(C(=O)c2[nH]cnc2C(=O)Nc2ccc(Cl)cc2)CC1	none (no result: PfM18AAP inh-1, PolyA inhibitor)
Cc1ccc(C(=O)NC(=S)NNS(=O)(=O)c2ccc(C)cc2)cc1	PfM18AAP inh-1 40, ALR H2O2 inh 97 | PfM18AAP inh-2 inactive | CTSL1 confirm inactive
Cc1cccc(C)c1-n1nnnc1C(c1ccccc1)N1CCN(C/C=C/c2ccccc2)CC1 (stereo not drawn)	none (no result: PfM18AAP inh-1, PolyA inhibitor, ALR H2O2 inh, IDE cell activ, IDE inh)
NC(=O)c1c(N)[nH]c(C(=O)c2ccccc2)c1-c1ccc(Br)cc1	none (no result: PfM18AAP inh-1, PolyA inhibitor, ALR H2O2 inh, IDE cell activ, IDE inh)
Cc1ccc(NC(=O)c2ccc3c(SCC(=O)O)c4c(nc3c2)CCCC4)c(Br)c1	ALR H2O2 inh 90
COc1ccc(NC(=O)C(Cc2ccccc2)n2cccc2)cc1OC (stereo not drawn)	none
Cc1cccc2sc(NNC(=O)c3ccc(S(=O)(=O)N4CCc5ccccc5C4)cc3)nc12	PfM18AAP inh-1 37 | PfM18AAP inh-2 inactive | CTSL1 confirm inactive
Cc1cc(F)ccc1S(=O)(=O)Nc1ccccc1C(=O)Nc1ncn[nH]1	PfM18AAP inh-1 49 (no result: CaV13 FRET inh) | PfM18AAP inh-2 48 | CTSL1 confirm inactive
Cn1c(O)c(/C=N/NC(=O)c2cc3ccccc3cc2O)c2ccccc21	PfM18AAP inh-1 32 (no result: ALR H2O2 inh) | PfM18AAP inh-2 inactive | CTSL1 confirm inactive
CC(=O)Oc1ccc2c(=O)c(Oc3ccccc3)c(C)oc2c1OC(C)=O	PfM18AAP inh-1 44, ALR H2O2 inh 100 | PfM18AAP inh-2 inactive | CTSL1 confirm inactive
N#C/C(=N\Nc1ccc(Cl)cc1)C(=N)N1CCCCCC1	none (no result: ALR H2O2 inh)
Cc1ccc(C)c(S(=O)(=O)Nc2ccc(O)c(Sc3ncn[nH]3)c2)c1	PfM18AAP inh-1 39, ALR H2O2 inh 99 | PfM18AAP inh-2 inactive | CTSL1 confirm inactive
CN1CCN(Cc2c(O)ccc3occ(C(=O)c4ccccc4)c23)CC1	none (no result: CaV13 FRET inh)
CC(C)CCNC(=O)Nc1ccc2c(c1)N(C)C(=O)CS2	none
O=C(NCc1n[nH]c(=S)n1-c1ccc(Br)cc1)c1cccs1	PfM18AAP inh-1 34 | PfM18AAP inh-2 inactive | CTSL1 confirm inactive
O=C(Nc1ccccc1Cl)c1cc2ccccc2o/c1=N\O	PfM18AAP inh-1 36.9 | PfM18AAP inh-2 inactive | CTSL1 confirm inactive
O=C(NNc1cc(C(F)(F)F)ccc1Cl)c1ccc(=O)[nH]c1	PfM18AAP inh-1 44 | PfM18AAP inh-2 inactive | CTSL1 confirm inactive
O=C(C1CCC(=O)N1Cc1cccnc1)N1CCN(c2ccc(F)cc2)CC1 (stereo not drawn)	none
COc1ccccc1-n1c(CNC(=O)c2cccs2)n[nH]c1=S	PfM18AAP inh-1 36 | PfM18AAP inh-2 inactive | CTSL1 confirm inactive
CC1(C)CC(=O)C2=C(C1)N(Cc1ccco1)C(=O)C2(NC(=O)C1CCCCC1)C(F)(F)F (stereo not drawn)	none
